D2 PAM-1 = human D2 receptor positive allosteric modulation | AID 624464 | P14416 | 0.23% of 360,000 active | DiscoveRx D2 beta-arrestin cells, luminescence, 90 min; 100% = 57 uM dopamine signal | potentiation, % (concentration not given with the values); in the data active means potentiation above about 50%; inconclusive means mostly about 30% to 49%
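D2 cells co-treated with compound plus 50 nM dopamine (EC20) for 90 min at 37 deg C to detect potentiation. Beta-arrestin recruitment was read as enzyme-fragment luminescence after 1 h at ambient temperature. Full response was set by 57 uM dopamine.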
D2 ag-1 = agonists of human D2 dopamine receptor | P14416 | AID 485358 | HEK293 T-REx D2 cells, calcium flux agonist mode | 0.53% of 340,000 active | activation, % at 2 µM;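 active means activation over 3 SD above normal in the single-dose calcium agonist read, cut at about 30% in these data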; further: 0% is about no effect
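Agonism scored from kinetic calcium signal (1 read/sec, 180 s) following compound pin transfer, after a 10 s baseline. Cells: HEK293 Trex line expressing inducible D2 receptor coupled to calcium, dye-loaded after overnight culture at 30 C.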
D2 PAM-2 = positive allosteric modulators of human D2 dopamine receptor; P14416; 0.34% of 340,000 active; HEK293 T-REx D2, calcium flux, EC20 dopamine potentiation; potentiation, % at 10 µM;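 active means potentiation over 3 SD above the plate norm, cut at about 30% in these data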; further: 0% is about no effect
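Potentiation of an EC20 dopamine calcium response measured kinetically over 180 s, after a preceding 180 s compound-only read flagging agonists. Cells: inducible Hek293 Trex D2 line, 4000/well, cultured overnight at 30 C before dye loading.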
D2 ag-2 = agonists of human D2 dopamine receptor (beta-arrestin); P14416; DiscoveRx PathHunter D2 beta-arrestin, luminescence, 90 min; 100% = 57 uM dopamine signal; activation, % (no concentration beside the values); 0.084% of 360,000 active; AID 624465; in the data active means activation above about 40%; inconclusive means between about 15% and that limit
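Agonist mode: compounds alone added to overnight-plated D2 PathHunter cells for 90 min at 37 C, with 57 uM final dopamine (EC100) defining full response. Beta-arrestin recruitment detected by chemiluminescent reagent, read after 1 h at ambient temperature.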
D2 antag = D2 dopamine receptor (human) antagonism. AID 485344. 2% of 340,000 active. HEK293 TREx D2 cells, calcium flux, dopamine EC80. P14416. inhibition, % at 10 µM; in the data active means inhibition above about 30%; inactive means below that, where a call was filed; further: 0% is about no effect
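Dopamine at EC80 is the agonist stimulus; test compounds precede it by 180 s. Calcium flux read kinetically in a force-coupled, inducible HEK293 T-REx D2 cell line.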
D3 arrestin ag = activates human D3 dopamine receptor beta-arrestin recruitment | DiscoveRx D3 beta-arrestin cells, luminescence, 90 min | AID 720506 | shares compounds with D2 ag-1 | Potency, µM (highest dose often 76.9 µM), for the others: top-dose activation, usual class: activators | 4% of 2,300 active;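 further: potency means the concentration at half of the fitted maximal effect; 100% = dopamine control response; nearly all actives have a fitted effect of over 70% in size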
Target sequence (P35462 whole entry, looked up): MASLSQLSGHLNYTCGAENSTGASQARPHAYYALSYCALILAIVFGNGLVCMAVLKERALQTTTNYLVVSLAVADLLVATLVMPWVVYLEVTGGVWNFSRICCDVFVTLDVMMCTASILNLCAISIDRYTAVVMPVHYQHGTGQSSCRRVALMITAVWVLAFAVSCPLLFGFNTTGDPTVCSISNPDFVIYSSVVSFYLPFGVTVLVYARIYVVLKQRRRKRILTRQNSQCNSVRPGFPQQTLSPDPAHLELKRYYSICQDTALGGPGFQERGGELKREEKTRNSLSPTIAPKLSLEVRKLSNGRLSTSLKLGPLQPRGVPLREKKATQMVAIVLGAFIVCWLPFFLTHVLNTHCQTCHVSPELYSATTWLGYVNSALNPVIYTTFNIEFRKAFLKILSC
D2 ag-3 = counter-screen for D3 agonists: human D2 dopamine receptor agonism; AID 720507; shares compounds with D2 ag-1; DiscoveRx PathHunter D2 beta-arrestin, luminescence, 90 min; response scale: percent relative to full dopamine signal; Potency, µM (highest dose often 76.9 µM), without a hit: at the highest dose activation, most hits filed as activators; 5.9% of 2,300 active; further: potency means the concentration at half of the fitted maximal effect; % of control where 0% means no effect; nearly all actives have a fitted effect of over 70% in size
Numbers without * were called inactive; ? = inconclusive; / = no result shown; ! = not confirmed by another sample. Only some compounds are listed: those with a hit (about 2.4% of all), similar ones and a draw of the others. Unless noted, the call rests on the fitted dose curve; in most records, active means well fitted activation curve with a large enough effect; inconclusive means small, poorly fitted or top-dose-only effect; inactive means flat fitted curve, though single readings scatter.

SMILES	D2 PAM-1	D2 ag-1	D2 PAM-2	D2 ag-2	D2 antag	D3 arrestin ag	D2 ag-3
COC(=O)Cn1c(=O)c2c(nc3n2CCN3c2ccc(F)cc2)n(C)c1=O	/	0	-5	/	/	/	/
COc1ccccc1-c1oc2ccccc2c1-c1ccc2cc[nH]c2c1	-3	0	16	4	-5	1%	3%
COC(=O)c1ccc(NC(=O)CSCc2ccccc2)cc1	0	-3	5	-3	0	/	/
COc1ccc(C(=O)c2oc3ccccc3c2NC(=O)COc2c(C)cc(C)cc2C)cc1	/	1	-7	/	/	/	/
S=C(NCCc1ccccc1)N1CCOCC1	-7	0	-4	-2	29	/	/
O=C(CCC(=O)N1CCOCC1)NCCc1ccccc1	-13	2	-9	12	22	-4%	26%
O=C1Cc2ccccc2Sc2cc(OCCCN3CCCCC3)ccc21	-34	2	-31	-7	-6	/	/
CN(C)S(=O)(=O)c1cccc(CNCC2COc3ccccc3O2)c1 (stereo not given)	-8	77*	-27	12	106*	?	29%
CCOC(=O)[C@H]1[C@H]2COc3ccc(Cl)cc3[C@@H]2N2C(=O)CN(C)C(=O)[C@@]12C	-10	0	-18	-3	-8	-3%	-3%
COc1cccc(S(=O)(=O)NCc2ccc(C(=O)N3CCN(c4ccccc4OC)CC3)cc2)c1	/	/	-24	/	/	-1%	7%
CN(C)c1ccc(N=Cc2nc(-c3ccccc3)oc2O)cc1	16	/	/	-1	/	/	/
COc1ccccc1N1CCN(CC(=O)Nc2nc(C)c(C(=O)N(C)C)s2)CC1	-19	0	-6	3	12	-7%	-5%
S=C(Nc1ccc(Oc2ccccc2)cc1)N1CCN(c2ccccn2)CC1	0	13	7	1	-31	18%	4%
O=C(c1cccs1)N1CCN(Cc2ccncc2)CC1	3	63*	-20	14	21	13%	?
CN1CCc2c(sc(/N=C/c3cc(Cl)ccc3O)c2C#N)C1	26	88*	-36	52*	83*	-11%	10%
COc1ccccc1NC(=O)CN1CCN(c2ccccc2)CC1	-6	49*	-29	5	39*	-3%	9%
CCn1c2c(c(=O)n3ncc(C(=O)Nc4ccc(C(=O)OC)cc4)c13)CN(Cc1ccc(OC)cc1)CC2	/	-1	0	/	/	/	/
COc1cccc(-n2c(-c3ccco3)nc3c(cnn3-c3ccc(C)cc3)c2=O)c1	/	-1	-2	/	/	/	/
CCOC(=O)[C@H]1[C@H]2COc3ccc(Br)cc3[C@@H]2N2C(=O)CN(Cc3ccco3)C(=O)[C@@]12C	2	1	12	2	-7	-4%	-3%
Cc1c(C(=O)O)sc2nc(/C=C/c3cccc(F)c3)[nH]c(=O)c12	5	1	5	-2	4	/	/
CC(C)N1CCN(Cc2ccsc2)CC1CCO (stereo not given)	-7	44*	-22	-4	44*	-10%	-2%
Oc1ccc(/C=N/N2CCCCC2)c(O)c1O	9	/	/	2	/	/	/
Nc1ccc2[nH]ncc2c1	10	18	-4	-1	34*	?	11%
Cn1cc(S(=O)(=O)N2CCCCC2)cc1C(=O)NCc1ccc(Cl)cc1	/	-2	7	/	/	/	/
Cc1ncc(C[n+]2csc(CCO)c2C)c(N)n1	-8	55*!	-13	-4	68*!	0%	-5%
SMILES	D2 PAM-1	D2 ag-1	D2 PAM-2	D2 ag-2	D2 antag	D3 arrestin ag	D2 ag-3
Cc1cc(C(=O)O[C@H]2[C@H](Cc3ccccc3)NS(=O)(=O)[C@H]3C[C@@H]4C=C[C@]23O4)ccc1[N+](=O)[O-]	-8	0	-6	-4	1	-8%	-3%
Cc1sc2nc(CSCC(=O)Nc3ccc(Cl)cc3F)[nH]c(=O)c2c1C	14	0	1	-5	2	-4%	-6%
COC(=O)c1[nH]c2cc(OC)ccc2c1NC(=O)CCN1CCN(c2cccc(C)c2C)CC1	-11	1	-8	-1	57*	8%	-1%
COC(=O)c1ccc(C(=O)OC)c(NC(=S)N2CCN(c3ccccn3)CC2)c1	1	51*	-8	1	15	6%	2%
Cc1cccc(C(=O)Nc2ccc(N3CCC(CCN4CCOCC4)CC3)c(C(=O)O)c2)c1	/	0	10	/	/	/	/
Cn1c(=O)oc2cc(S(=O)(=O)NCCN3CCCCCC3)ccc21	9	1	-9	0	15	/	/
O=C(COC(=O)CCNS(=O)(=O)c1ccc(Cl)cc1)NCc1ccccc1	-10	/	/	-2	/	/	/
CC(=O)Nc1ccc(/C=N/NC(=O)CCN2CCN(c3ccccc3)CC2)cc1	3	79*	-20	9	51*	?	27%
O=C(NC(=S)Nc1ccc(CN2CCOCC2)cc1)c1ccc([N+](=O)[O-])cc1Cl	-16	6	0	1	16	/	/
O=C(NCCN1CCN(c2ccccc2F)CC1)c1ccc2nc3ccccc3c(=O)n2c1	-10	67*	-28	5	57*	28%	?
COc1ccc(-c2cccc(NS(=O)(=O)c3cc(C)ccc3OC)c2)nn1	/	1	-1	/	/	/	/
Cc1cc(C)cc(C(=O)Nc2c(C(=O)Nc3ccccc3F)oc3ccccc23)c1	/	-1	6	/	/	/	/
CCOC(=O)c1sc(NC(=O)CSCc2c(C)noc2C)nc1C	-3	-1	1	10	-7	-5%	-4%
COc1ccc(CCn2c(O)c(C3=c4ccccc4=NC3=O)sc2=S)cc1OC	28	0	7	6	11	/	/
N#Cc1ccsc1NC(=O)CN1CCN(c2ccccc2)CC1	1	48*	-24	13	23	5%	19%
ON=C1c2ccccc2-c2ccc(O)cc21	-18	/	/	-6	/	/	/
N#CCC(=O)Nc1ccc(C(=O)NNC(=O)CCN2CCN(c3ccccc3)CC2)cc1	-1	/	/	?	/	?	?
CCc1nn(CC(=O)N2CCN(c3cccc(C)c3C)CC2)c(=O)c2cc3occc3n12	/	0	-2	/	/	/	/
CCc1ccccc1NC(=O)c1ccc(Cn2nc(N3CCN(c4ccccc4)CC3)ccc2=O)o1	/	0	1	/	/	/	/
CN1CCc2c(sc(/N=C/c3c[nH]c4ccccc34)c2C#N)C1	-20	49*	-26	7	-6	12%	-4%
CN1CCc2c(sc(/N=C/c3c[nH]c4ccccc34)c2C(N)=O)C1	-17	1	-9	-4	13	/	/

Assay outcomes deposited in PubChem by National Center for Advancing Translational Sciences (NCATS).
